“And” between values parts separate entries of the source, which are not always exact repeats. Equal values may be shown once. Inconclusive results are not listed. Where a structure was tested more than once in an assay, its records may differ in their call. The source made the active and inactive calls. Unless noted, the call rests on the fitted dose curve; in most records, active means well fitted curve in the direction sought with a large enough effect in the repeat runs; inconclusive means weak or mixed curves; inactive means no such curve, though single readings can be large; an effect the other way counts as inactive or inconclusive.

Test [1] addresses Retinoic acid receptor RXR-alpha (Homo sapiens) (UniProt P19793). The experiment in a line: qHTS assay to identify small molecule agonists of the RXR signaling pathway (AID 1159527; calls by dose curve; further: nearly all actives have a fitted effect of over 35% in size; further: potency means the concentration at half of the fitted maximal effect). In outline: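 16 hr incubation of compound-treated RXR-alpha-UAS-bla HEK 293T cells (2% charcoal-stripped FBS, 37 C) preceded a 2 hr room-temperature LiveBLAzer FRET substrate step and blue/green fluorescence measurement.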
(In qHTS, concentration-response curves come from the screen itself.)

A short description of test [2]: qHTS assay to identify small molecule agonists of the RXR signaling pathway - cell viability counter screen (AID 1159529). Further: nearly all actives have a fitted effect of over 50% in size. Further: potency means the concentration at half of the fitted maximal effect.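 On activity change, negative = cytotoxicity: HEK 293T cells carrying an RXR-alpha UAS beta-lactamase reporter; series mostly up to about 77 µM.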 An outline of the steps: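 In this parallel viability measure, GeneBLAzer RXR-alpha HEK 293T cells (2% charcoal-stripped FBS) were given a 5 hr preincubation, treated with compounds 16 hr at 37 C, and read by CellTiter-Glo luminescence.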
A short description of test [3]: qHTS assay to identify small molecule antagonists of the retinoid acid receptor (RAR) signaling pathway - cell viability counter screen (AID 1159551). Further: nearly all actives have a fitted effect of over 35% in size. An outline of the steps: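 Cytotoxicity counter screen in C3RL4 cells: 6 h compound exposure with 1 uM retinol (final), viability from cellular ATP by luminescence.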
The nature of test [4]: qHTS assay to identify small molecule antagonists of the retinoic acid receptor (RAR) signaling pathway (AID 1159552; further: nearly all actives have a fitted effect of over 50% in size). In outline: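 C3RL4 RARE-luc cells, overnight plating; retinol 1 uM final added right after compound; 6 hr 37 C; luciferase read at 30 min RT.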
Test [5] is described as follows: qHTS assay to identify small molecule agonists of the retinoic acid receptor (RAR) signaling pathway (AID 1159553). Further: potency means the concentration at half of the fitted maximal effect. An outline of the steps:
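Agonist activity was scored in C3RL4 cells bearing a retinoic acid response element luciferase construct. Cells were treated with compounds for 6 hr at 37 C, and luciferase signal was measured as luminescence.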

Test [6] is described as follows: qHTS assay to identify small molecule antagonists of the estrogen related receptor (ERR) signaling pathway from Tox21 library - cell viability counter screen (AID 1224834). Further: nearly all actives have a fitted effect of over 30% in size. Further: potency means the concentration at half of the fitted maximal effect. An outline of the steps: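 Cytotoxicity of test substances is gauged in the same ERR cells used for the antagonist screen, after 17.5 h of compound treatment at 37 C, by CellTiter-Fluor fluorescence measured after 30 min.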

Test [7] addresses Luciferin 4-monooxygenase (Photinus pyralis) (UniProt P08659). The experiment in a line: qHTS assay to identify small molecule inhibitors of firefly luciferase (AID 1224835). Further: nearly all actives have a fitted effect of over 25% in size. Further: potency means the concentration at half of the fitted maximal effect. On activity change, negative = inhibition: series mostly up to about 120 µM. In outline:
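Biochemical qHTS: compounds run as interplate titrations against purified firefly enzyme, with D-luciferin and ATP each at its KM concentration. Light output recorded by CCD imaging.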

Test [8] can be described thus: qHTS assay to identify small molecule agonists of the constitutive androstane receptor (CAR) signaling pathway - cell viability counter screen (AID 1224836). Further: series mostly up to about 92 µM; nearly all actives have a fitted effect of over 45% in size. In outline: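 Using CellTiter-Fluor, viability of HepG2 cells harbouring hCAR and CYP2B6-2.2kb was measured following 23 h incubation with a 15-concentration compound series plus PK11195 (0.75 uM final).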
A short description of test [9]: qHTS assay to identify small molecule antagonists of the constitutive androstane receptor (CAR) signaling pathway - cell viability counter screen (AID 1224837). Further: series mostly up to about 92 µM; nearly all actives have a fitted effect of over 45% in size. An outline of the steps:
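Multiplexed cytotoxicity read-out for the CAR antagonist screen: double-stable HepG2-CYP2B6-hCAR cells co-treated with 50 nM CITCO (final) and compound over 15 concentrations, incubated 23 hr, then assessed by CellTiter-Fluor fluorescence.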

Test [10] can be described thus: qHTS assay to identify small molecule antagonists of the estrogen related receptor signaling pathway with the pleiotropic PPARgamma coactivator (PGC) cell viability counter screen (AID 1224822;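 further: series mostly up to about 46 µM; viability read after 17.5 h compound exposure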). An outline of the steps:
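Seed PGC/ERR cells (2,000/well); incubate 6 h at 37 C/5% CO2; pin-transfer compounds in DMSO; incubate 17.5 h at 37 C; add CellTiter-Fluor; after 30 min read fluorescence.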
On the % scale 0 is the no-effect control and ±100 the full control effect.

Sequence of Retinoic acid receptor RXR-alpha (Homo sapiens) (P19793 whole entry, looked up): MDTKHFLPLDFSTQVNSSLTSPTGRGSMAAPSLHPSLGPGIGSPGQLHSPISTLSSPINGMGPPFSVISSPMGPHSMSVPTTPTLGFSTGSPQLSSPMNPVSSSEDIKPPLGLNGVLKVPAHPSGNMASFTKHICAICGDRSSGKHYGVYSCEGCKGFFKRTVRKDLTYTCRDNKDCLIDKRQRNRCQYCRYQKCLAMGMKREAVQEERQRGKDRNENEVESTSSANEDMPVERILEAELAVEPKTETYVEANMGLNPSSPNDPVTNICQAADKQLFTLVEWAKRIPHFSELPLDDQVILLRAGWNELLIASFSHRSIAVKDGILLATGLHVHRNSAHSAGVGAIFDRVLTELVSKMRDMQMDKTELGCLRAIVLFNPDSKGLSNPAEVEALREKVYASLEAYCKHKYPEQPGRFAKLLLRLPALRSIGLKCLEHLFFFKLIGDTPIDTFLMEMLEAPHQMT
Sequence of Luciferin 4-monooxygenase (Photinus pyralis) (P08659 whole entry, looked up): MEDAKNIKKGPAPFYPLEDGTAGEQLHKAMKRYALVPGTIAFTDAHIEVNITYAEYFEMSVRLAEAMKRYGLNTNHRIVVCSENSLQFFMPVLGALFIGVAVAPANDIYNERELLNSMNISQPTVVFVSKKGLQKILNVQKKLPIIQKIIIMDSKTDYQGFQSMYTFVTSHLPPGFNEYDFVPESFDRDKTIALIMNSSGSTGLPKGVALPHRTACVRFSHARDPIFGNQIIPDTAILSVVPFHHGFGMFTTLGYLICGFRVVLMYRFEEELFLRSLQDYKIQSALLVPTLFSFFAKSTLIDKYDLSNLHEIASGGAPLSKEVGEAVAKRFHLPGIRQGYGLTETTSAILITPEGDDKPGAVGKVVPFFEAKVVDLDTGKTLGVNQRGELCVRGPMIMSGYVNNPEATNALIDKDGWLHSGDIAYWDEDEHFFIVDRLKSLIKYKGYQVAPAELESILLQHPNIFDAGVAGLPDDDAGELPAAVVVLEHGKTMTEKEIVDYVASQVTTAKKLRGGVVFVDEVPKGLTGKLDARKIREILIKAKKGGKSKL

As for `CCCCCCOCCO`, the Potency result in [1], in test [2], in [4], in [5], in test [6] and in [7] was “inactive” in each case. The Potency result in [8] and in [9] was “inactive” throughout. In addition, the result in test [3] was inactive.

As to `CCN(CC)CCCC(C)Nc1ccnc2cc(Cl)ccc12` (stereo not given), the activation in test [1] is -0.146% [at 15.8 µM] (inactive). In addition, the activity change, negative = cytotoxicity is -13.3% [at 6.97 µM] (inactive) and -18.7% [at 15.8 µM] (inactive) in test [2]; 1.59% [at 8.39 µM] (inactive) and -1.6% [at 19 µM] (inactive) in test [3]. Further, the figures for the viability change, negative = cytotoxic in test [6] and in [8] were -0.582% [at 8.39 µM] (inactive) and -3.22% [at 8.39 µM] (inactive), respectively. The activity change, negative = inhibition in test [7] was -0.277% [at 10.5 µM] (inactive) and -0.0339% [at 23.6 µM] (inactive).

`O=C(O)CCCC[C@@H]1SC[C@@H]2NC(=O)N[C@@H]21`: the Potency entry in test [1], in test [2], in test [4], in [5], in test [6] and in test [7] was “inactive” in each case. The Potency result in [8] and in [9] was “inactive” throughout. Besides, in test [3], the outcome was inactive.

Consider `O=C(O)CC(C(=O)O)C(CC(=O)O)C(=O)O` (stereo not given), for which the Potency result in test [1], in test [2], in test [4], in [5], in [6] and in test [7] was “inactive” throughout. Besides, the Potency entry in test [8] and in test [9] was “inactive” in each case. The outcome in [3] was inactive.

On to `CC(=O)Nc1cccc(O)c1`, for which the Potency entry in test [1], in test [2], in [4], in test [5], in test [6] and in test [7] was “inactive” in each case. The Potency entry in test [8] and in [9] was “inactive” in each case. Besides, the outcome in test [3] was inactive.

With `CC(=O)Nc1ccccc1`, the Potency result in test [1], in [2], in [4], in [5], in test [6] and in test [7] was “inactive” in each case. In addition, the Potency result in test [8] and in test [9] was “inactive” in each case. In addition, the call in [3] was inactive.

For the compound `CCCCCOC(C)=O`, the Potency in test [1] was 0.279 µM (active). In addition, the Potency result in [2], in test [4], in test [5], in test [6], in [7] and in test [8] was “inactive” each time. The Potency entry in test [9] is “inactive”. Also, the outcome in test [3] was inactive.

For `NNc1nncc2ccccc12`, in [1], the activation was -4.54% [at 15.8 µM] (inactive). The activity change, negative = cytotoxicity in [2] is -0.524% [at 15.8 µM] (inactive). In addition, the call in test [3] and in test [10] was inactive. Moreover, the Potency entry in [4], in test [8] and in [9] was “inactive” each time. The Potency in test [5] was 770 nM (active) and 5.17 µM (active). Also, the viability change, negative = cytotoxic in test [6] is 6.05% [at 19 µM] (inactive).

Consider `N[C@@H](Cc1cc(I)c(Oc2cc(I)c(O)c(I)c2)c(I)c1)C(=O)O`, for which the Potency result in [1], in [2], in test [4], in test [5], in [6] and in test [7] was “inactive” throughout. In addition, the Potency entry in test [8] and in test [9] was “inactive” throughout. The outcome in [3] was inactive.

As to `CCOC(=O)NNc1nncc2ccccc12`, the Potency result in test [1], in [2], in [4], in test [5], in [6] and in [7] was “inactive” in each case. Moreover, the Potency entry in [8] and in test [9] was “inactive” throughout. Moreover, the compound was classed as inactive in test [3].

For the compound `C/C=C1/CC2C=CC1C2` (stereo not given), the Potency result in [1], in test [2], in [4], in test [5], in [6] and in [7] was “inactive” each time. Besides, the Potency result in [8] and in test [9] was “inactive” in each case. In addition, the call in test [3] was inactive.

On to `C=C(C)C(=O)O[C@H]1C[C@@H]2CC[C@@]1(C)C2(C)C`, for which the Potency result in test [1] is “inactive”. Further, the Potency was 15.4 µM (active) and inactive in [2]; 8.58 µM (active) and inactive in [6]; 19.9 µM (active) and inactive in test [7]. For the same compound, the result in test [3] was inactive.

For `CCC(O)OC(O)CC` (stereo not given), the Potency result in test [1], in test [2], in test [4], in test [5], in [6] and in test [7] was “inactive” each time. The Potency result in [8] and in test [9] was “inactive” throughout. Further, the result in [3] was inactive.

Regarding `CCCCCCCCCCCCS`, the Potency result in test [1], in test [2], in [4], in test [5], in test [6] and in test [7] was “inactive” each time. Besides, the Potency entry in test [8] and in [9] was “inactive” in each case. In addition, the outcome in test [3] was inactive.

Regarding `CC(=O)CC(=O)Nc1ccccc1C`, the Potency entry in [1], in test [2], in test [4], in [5], in test [6] and in test [7] was “inactive” each time. The Potency result in test [8] and in test [9] was “inactive” in each case. Moreover, the outcome in test [3] was inactive.

As for `Cc1ccc(S(N)(=O)=O)cc1`, the Potency result in [1], in test [2], in [4], in [5], in test [6] and in [7] was “inactive” throughout. Moreover, the Potency entry in test [8] and in test [9] was “inactive” each time. In test [3], the result was inactive.

On to `CCCC(C)=O`, for which the Potency result in [1], in test [2], in test [4], in test [5], in [6] and in test [7] was “inactive” in each case. For the same compound, the Potency entry in [8] and in test [9] was “inactive” throughout. The call in [3] was inactive.

As to `c1ccc2c(c1)ccc1ccccc12`, the Potency entry in test [1], in test [2], in [4], in [5], in [6] and in test [8] was “inactive” each time. Further, the Potency result in test [9] was “inactive”. For the same compound, the compound was called inactive in test [3]. Besides, in test [7], the Potency was 34.6 µM (active) and 56.4 µM (active).

`Fc1ccc(Br)cc1`: the Potency result in [1], in [2], in test [4], in test [5], in test [6] and in test [7] was “inactive” throughout. The Potency result in [8] and in test [9] was “inactive” in each case. Besides, the call in test [3] was inactive.

With `CN(C)CCC(c1ccc(Cl)cc1)c1ccccn1` (stereo not given), the Potency entry in [1] and in test [8] was “inactive” throughout. Besides, the Potency in test [2] was 55.1 µM (active); in [6], 48.7 µM (active) and inactive. Also, the compound was called inactive in test [3] and in test [10].

Regarding `COc1ccc(NC(C)=O)cc1N`, the Potency entry in test [1], in [2], in [4], in test [5], in test [6] and in test [7] was “inactive” in each case. For the same compound, the Potency result in test [8] and in [9] was “inactive” each time. Besides, the compound was called inactive in test [3].

As for `Cc1cc(C)c(C)cc1C`, the Potency result in test [1], in test [2], in [4], in test [5], in test [6] and in test [7] was “inactive” in each case. Besides, the Potency entry in test [8] and in test [9] was “inactive” in each case. Moreover, the compound was called inactive in [3].

As for `C#CCN(C)Cc1ccccc1`, the Potency entry in test [1], in [2], in test [4], in test [5], in test [6] and in test [7] was “inactive” throughout. Also, the Potency entry in test [8] and in test [9] was “inactive” throughout. The compound was classed as inactive in test [3] and in test [10].

Consider `CCCCC(CC)COC(=O)CS` (stereo not given), for which the Potency entry in test [1], in test [2], in [4], in test [5], in [6] and in test [7] was “inactive” in each case. Further, the Potency entry in [8] and in test [9] was “inactive” throughout. Also, in test [3], the outcome was inactive.

On to `CCc1cccc(C)c1N`, for which the Potency result in test [1], in test [2], in test [4], in test [5], in test [6] and in test [7] was “inactive” each time. The Potency entry in test [8] and in test [9] was “inactive” throughout. In test [3], the outcome was inactive.

Regarding `C=C(C)C(=O)OCCOCCOCCOC(=O)C(=C)C`, the Potency entry in test [1], in test [2], in test [4], in test [5], in test [6] and in test [7] was “inactive” in each case. In addition, the Potency entry in test [8] and in test [9] was “inactive” each time. The outcome in test [3] was inactive.

These data come from PubChem BioAssay (Tox21).
